Screens from PubChem BioAssay.
ssDAF12 agonist: S. stercoralis DAF-12 activation, primary screen. activation, % at 6.8 µM. HEK293 ssDAF-12/GRIP1 lit1-tk-luc reporter, luminescence; % of 3 µM dafachronic acid response. 1% of 370,000 active. AID 652126;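 active = activation above the mean over all tested compounds plus 3 SD, cut at about 0.9% in these data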
hgDAF-12 ag: activates the H. glycines DAF-12 receptor ligand-binding domain; HEK293 GAL4-hgDAF12 UAS-luciferase reporter, agonist luminescence; normalized to butyrate control; activation, % at 6.8 µM; 1.8% of 370,000 active;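 active = activation above a cutoff set at the mean of all screened compounds plus 3 SD, cut at about 10% in these data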
DAX1 inh-1: inhibitors of human orphan nuclear receptor DAX1 (NR0B1); HEK293 Gal4-DAX1 luciferase reporter, luminescence; inhibition, % at 6.75 µM; 0.99% of 340,000 active; AID 504766;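 active = inhibition above the mean over all tested compounds plus 3 SD, cut at about 4.2% in these data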;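 also: inhibition shows as a rise in luminescence from relieved DAX1 repression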
Target sequence (P51843 207-470 limits assumed): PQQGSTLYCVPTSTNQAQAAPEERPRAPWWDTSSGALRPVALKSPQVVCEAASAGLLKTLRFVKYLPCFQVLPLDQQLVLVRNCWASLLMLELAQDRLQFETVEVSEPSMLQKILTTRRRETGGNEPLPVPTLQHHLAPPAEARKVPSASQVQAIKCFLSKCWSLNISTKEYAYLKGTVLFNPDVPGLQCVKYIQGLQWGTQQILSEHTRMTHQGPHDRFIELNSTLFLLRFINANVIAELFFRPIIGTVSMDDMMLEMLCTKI
DAX1 inh-2: DAX1 (NR0B1) inhibition, primary screen. 1.1% of 370,000 active. HEK293T StAR-luciferase reporter, SF-1/DAX-1 repression relief. inhibition, % at 6.8 µM. AID 652010;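 active = inhibition above the mean over all tested compounds plus 3 SD, cut at about 3.6% in these data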;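 also: higher inhibition means more luminescence from relief of DAX-1 repression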
hcDAF-12 act: activators of H. contortus DAF-12 nuclear receptor; activation, % at 6.8 µM; AID 652067; HEK293 hcDAF-12 lit1-tk-luc reporter, luminescence; 0% DMSO, 100% Δ7-dafachronic acid; 1.4% of 370,000 active;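 active = activation above the mean of all tested compounds plus 3 SD, cut at about 5.5% in these data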
DAX1 conf: NR0B1 (human) inhibition, confirmation | 87% of 2,400 active | HEK293T StAR-promoter luciferase reporter, SF-1/DAX-1 repression | AID 652134 | inhibition, % at 6.8 µM | shares compounds with DAX1 inh-2;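 active = inhibition above the average of every tested compound plus 3 SD, cut at about 3.8% in these data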;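 also: active compounds raise luminescence by relieving repression of the StAR reporter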
Target sequence (P51843 whole entry, looked up): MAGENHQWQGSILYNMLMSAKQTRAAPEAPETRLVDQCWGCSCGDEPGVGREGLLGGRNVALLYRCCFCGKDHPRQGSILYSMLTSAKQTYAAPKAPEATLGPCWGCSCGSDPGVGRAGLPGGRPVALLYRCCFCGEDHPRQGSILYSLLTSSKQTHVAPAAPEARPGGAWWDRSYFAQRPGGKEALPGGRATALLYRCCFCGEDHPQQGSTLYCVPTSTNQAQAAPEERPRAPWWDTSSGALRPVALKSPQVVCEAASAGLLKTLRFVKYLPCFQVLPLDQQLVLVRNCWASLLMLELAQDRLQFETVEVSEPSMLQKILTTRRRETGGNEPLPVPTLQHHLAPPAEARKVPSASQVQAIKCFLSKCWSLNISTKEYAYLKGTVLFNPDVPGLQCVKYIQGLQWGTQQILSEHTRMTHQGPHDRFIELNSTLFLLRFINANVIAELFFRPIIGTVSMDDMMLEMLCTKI
SF1 AF2mut Luc: counter-screen for DAX1 inhibitors: nonselective inhibitors with SF-1 AF2 mutant; 78% of 2,400 active; HEK293 StAR-luciferase, luminescence; shares compounds with DAX1 inh-2; inhibition, % at 6.8 µM; AID 652136;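 active = inhibition above the mean of all tested compounds plus 3 SD, cut at about 3% in these data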
LXRb hcDAF ctr: LXR-beta agonism as hcDAF-12 counter-screen | activation, % at 6.8 µM | shares compounds with hcDAF-12 act | HEK293 Gal4-LXR tk-luc reporter, luminescence, 24 h; normalized: DMSO 0%, positive control 100% | 3,400 tested, under 10 active;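 active = mean percent activation of the reporter above a cutoff set as the average over tested compounds plus their standard deviation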
hcDAF12 conf: hcDAF-12 agonism, confirmation assay. shares compounds with hcDAF-12 act. HEK293 hcDAF-12 lit1-tk-luc reporter, luminescence; % of Δ7-dafachronic acid response. activation, % at 6.8 µM. 61% of 3,400 active;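 active = mean activation across triplicate tests above the threshold derived from the earlier primary screen, cut at about 5.5% in these data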
hgDAF12 ag: confirmation of H. glycines DAF-12 agonists; shares compounds with hgDAF-12 ag; HEK293 GAL4-hgDAF12 luciferase reporter, agonist mode; percent of butyrate response; activation, % at 6.8 µM; 80% of 3,300 active; AID 743050;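 active = mean activation over triplicate wells above the hit cutoff derived from the earlier primary screen, cut at about 11% in these data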
LXR ag 2: LXR-beta agonism as DAF-12 counter-screen; shares compounds with hgDAF-12 ag; HEK293 Gal4-LXR luciferase reporter, 24 h; activation, % at 6.8 µM; 3,300 tested, under 10 active;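 active = mean activation of the triplicate above a set limit carried over from the primary screen, none filed active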
Hits are given with their value; i = inactive; nt = not tested or not shown. Sampled rows, rich in hits. Any-hit rate of the full collection: about 4.1%.

SMILES | ssDAF12 agonist | hgDAF-12 ag | DAX1 inh-1 | DAX1 inh-2 | hcDAF-12 act | DAX1 conf | SF1 AF2mut Luc | LXRb hcDAF ctr | hcDAF12 conf | hgDAF12 ag | LXR ag 2
CN(C)CCNc1ncnc2c1cnn2-c1ccc(Cl)cc1 | i | 19 | i | 5.5 | 7.8 | 10.0 | 6.6 | i | i | 14 | i
CCOC(=O)c1ccc(CNC(=O)c2cc(COc3ccccc3SC)on2)o1 | i | 15 | i | 5.4 | i | 8.8 | 4.5 | nt | nt | 18 | i
CCc1nnc(NS(=O)(=O)c2ccc(N3C(=O)c4ccc(C(=O)O)cc4C3=O)cc2)s1 | i | i | i | i | i | nt | nt | nt | nt | nt | nt
CCOC(=O)c1cnc(SCc2ccccc2)nc1N | i | 16 | i | 5.4 | i | 10 | 6.6 | nt | nt | 16 | i
CC(=O)c1ccc(NC(=O)Nc2ccc(Cl)cc2)cc1 | i | 14.9 | i | 6.5 | 7.1 | 6.6 | 5.8 | i | 7.4 | 16.4 | i
Cc1ccc(O)c(C(=O)CC(=O)c2cccc(F)c2)c1 | i | i | i | i | i | nt | nt | nt | nt | nt | nt
O=C(C1CCCN(S(=O)(=O)c2ccc([N+](=O)[O-])cc2)C1)N1CCN(Cc2ccccc2)CC1 (stereo not given) | i | i | nt | i | i | nt | nt | nt | nt | nt | nt
COc1ccc2nc(NC(=O)c3cccc(N4C(=O)CCC4=O)c3)sc2c1 | i | i | i | i | i | nt | nt | nt | nt | nt | nt
CCn1c(COc2ccccc2)nnc1SCC(=O)Nc1ccc(Oc2ccccc2)cc1 | i | i | nt | i | i | nt | nt | nt | nt | nt | nt
CCOc1ccc(NC(=O)c2cc(OC)nc3ccccc23)cc1 | i | i | i | i | i | nt | nt | nt | nt | nt | nt
O=C(OCC#CCSc1nnc(-c2cccc3ccccc23)o1)C1CCC1 | i | i | nt | nt | i | nt | nt | nt | nt | nt | nt
COCCNc1nc(-c2cc3ccccc3o2)cs1 | i | 15.9 | i | 6.7 | 8.7 | 9.9 | 7.2 | i | 7.5 | 18.3 | i
CC(C)(C)c1cc(NC(=O)c2ccco2)no1 | 1.0 | 14 | i | 13 | 14 | 12 | 7.0 | i | 6.2 | 15 | i
CCOC(=O)c1c(C)oc2ccc(O)c(CN(C)C)c12 | i | i | i | i | i | nt | nt | nt | nt | nt | nt
Cc1nc(-c2ccccc2)sc1-c1ccn[nH]1 | i | 14.0 | i | 9.2 | 8.8 | 16.4 | 10.4 | i | i | 17.4 | i
Cc1ccnc(NC(=O)c2sc3ccccc3c2Cl)c1 | i | 16 | i | 8.0 | 8.7 | 6.9 | i | i | 10 | nt | nt
Cc1nnc(NC(=O)c2oc3ccccc3c2C)s1 | 1.4 | 15.2 | i | 8.9 | 10.6 | 10.0 | 9.5 | i | 12.0 | 10.5 | i
CCCn1c(C)cs/c1=N\C(=S)Nc1ccccc1 | i | i | i | i | i | nt | nt | nt | nt | nt | nt
O=[N+]([O-])c1cc(Cl)ccc1-c1nc(-c2ccccc2)no1 | 4.0 | 24.8 | 4.5 | 4.7 | 11.1 | 14.5 | 7.7 | i | 9.9 | 18.5 | i
CCN1CCCCC(NC(=O)c2ccc(C)cc2)C1=O (stereo not given) | i | i | nt | i | i | nt | nt | nt | nt | nt | nt
Cc1nn(-c2ccccc2)c(Cl)c1/C=N/NC(=O)c1[nH]ncc1Br | i | 15 | i | 12 | 6.0 | 13 | 7.3 | nt | nt | 15 | i
CN=c1scc(-c2ccccc2F)n1/N=C/c1ccc(O)c(O)c1O | i | i | i | i | 7.2 | nt | nt | i | 16.3 | nt | nt
O=C(/C=C/c1ccccc1)CC(=O)c1ccccc1O | i | 17 | 4.4 | 4.5 | i | i | 4.0 | nt | nt | i | i
COc1ccc(OC)c(NC(=O)CSc2ccc(-c3cccnc3)nn2)c1 | i | i | i | i | i | nt | nt | nt | nt | nt | nt
COc1ccc(CNC(=O)C(=O)c2cn(CC(=O)N3CCOCC3)c3ccccc23)cc1 | i | i | i | i | i | nt | nt | nt | nt | nt | nt
SMILES | ssDAF12 agonist | hgDAF-12 ag | DAX1 inh-1 | DAX1 inh-2 | hcDAF-12 act | DAX1 conf | SF1 AF2mut Luc | LXRb hcDAF ctr | hcDAF12 conf | hgDAF12 ag | LXR ag 2
CCCC1CCC2(CC1)CCC2OC(=S)NCc1cccc(F)c1 (stereo not given) | i | i | nt | nt | i | nt | nt | nt | nt | nt | nt
COc1ccc(OCc2cc(-c3ccc(Cl)cc3)no2)cc1 | i | i | i | i | i | nt | nt | nt | nt | nt | nt
O=C(Nc1ccc2sccc2c1)c1ccc(Cl)s1 | 1.4 | 20.9 | i | 9.0 | 14.9 | 20.0 | 10.6 | i | 12.2 | 22.9 | i
O=C(Nc1ccc(F)cc1)c1ccccc1NC(=O)C1CC=CCC1C(=O)O (stereo not given) | i | i | i | i | i | nt | nt | nt | nt | nt | nt
CCn1cnc2cc(NCc3nc4ccccc4n3Cc3ccccc3)ccc21 | i | i | i | i | i | nt | nt | nt | nt | nt | nt
Cc1cc(=O)[nH]c(N/N=C/c2c(C)nn(-c3ccccc3)c2Cl)n1 | i | i | i | i | i | nt | nt | nt | nt | nt | nt
O=C(Nc1ccccc1)OCCc1ccccn1 | i | 13.9 | 5.8 | 9.3 | i | 7.4 | 4.2 | nt | nt | 11.2 | i
CCc1ccc(NC(=O)c2noc3c2CCCCC3)cc1 | 1.2 | 15 | 4.8 | 5.7 | i | 16 | 9.0 | nt | nt | 20 | i
O=C(c1ccc(=O)[nH]n1)N1CCN(S(=O)(=O)c2cccc(F)c2)CC1 | i | i | i | i | i | nt | nt | nt | nt | nt | nt
CC(C)(C)NC(=O)C[C@H]1C[C@H](C(=O)N2CCCCC2)[C@@]2(CCc3ccccc3)c3[nH]c4cc(-c5ccco5)ccc4c3CCN2C1=O | i | i | i | 6.1 | i | i | i | nt | nt | nt | nt
Cc1cc2c(cc1C)NC(=O)C(C)CN2 (stereo not given) | 3.0 | 20 | i | 5.7 | 12 | 16 | 7.9 | i | 11 | 14 | i
Cc1ccc2nc(-c3ccc(NC(=O)CCN4C(=O)c5ccccc5C4=O)cc3)sc2c1 | 0.9 | 17 | i | 5.9 | 8.7 | 15 | 4.5 | i | 8.3 | 21 | i
N/C(=N\OC(=O)CCCc1ccccc1)c1ccccn1 | i | i | i | i | i | nt | nt | nt | nt | nt | nt
CN(CC(=O)Nc1ccccc1Br)C(=O)c1cc2c(s1)CCCCC2 | i | 14.2 | 4.2 | 6.4 | i | 7.5 | 4.9 | nt | nt | 11.3 | i
COc1cccc(Nc2nc(-c3cccnc3)cs2)c1 | 1.7 | 14 | 4.4 | i | 13 | nt | nt | i | 8.2 | 17 | i
